Most compounds without a hit are left out; they make up all but 18% or so of the library.
LDHA inh = qHTS assay for inhibitors of human lactate dehydrogenase; activity change, % (values are at about 110 or 230 µM); purified LDHA, NADH/diaphorase-resazurin fluorescence; active compounds read low; hit rate 0.15% among 480,000; AID 1347041, 2019; in the data active = activity change below about -30%; inconclusive = mostly about -25% to -30%;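 note: plate controls were DMSO wells for no effect and wells without enzyme for full effect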
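LDH5 2 nM; NADH 0.06 mM, pyruvate 0.2 mM; 200 mM Tris pH 7.4, EDTA, Tween-20; 5 min RT. Detection: diaphorase 0.133 mg/mL + resazurin 37 µM, fluorescence ex540/em590 at 0 and 20 min; normalized to enzyme-free and DMSO wells.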
RORgamma inh = qHTS for inhibitors of ROR gamma transcriptional activity; hit rate 5.4% among 310,000; Drosophila S2 Gal4-RORgamma UAS-luciferase reporter, 20 h; Nuclear receptor ROR-gamma (Mus musculus), P51450; Potency, µM (doses to about 53.6 µM), inactives show at the top dose activity change, negative = inhibition, hits mostly inhibitors; note: potency is the fitted concentration of half-maximal effect; nearly all actives have a fitted effect of over 60% in size
Target sequence (P51450 whole entry, looked up, the tested form may be a part): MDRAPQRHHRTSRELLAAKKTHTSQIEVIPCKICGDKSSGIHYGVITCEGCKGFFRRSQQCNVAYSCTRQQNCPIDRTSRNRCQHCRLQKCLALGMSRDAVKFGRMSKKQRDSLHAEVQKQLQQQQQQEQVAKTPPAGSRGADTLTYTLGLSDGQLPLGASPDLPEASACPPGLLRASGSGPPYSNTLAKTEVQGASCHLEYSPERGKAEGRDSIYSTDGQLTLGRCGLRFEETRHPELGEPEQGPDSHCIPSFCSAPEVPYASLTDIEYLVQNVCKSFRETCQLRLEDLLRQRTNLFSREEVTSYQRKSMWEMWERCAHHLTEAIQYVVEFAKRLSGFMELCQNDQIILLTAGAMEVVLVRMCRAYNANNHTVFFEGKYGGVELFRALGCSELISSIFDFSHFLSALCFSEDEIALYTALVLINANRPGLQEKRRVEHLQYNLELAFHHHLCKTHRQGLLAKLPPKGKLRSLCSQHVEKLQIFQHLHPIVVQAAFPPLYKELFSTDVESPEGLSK
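Drosophila S2 cells stably expressing Gal4-DBD/mouse RORγ fusion under metallothionein promoter plus UAS-luciferase; compound 1 h, then 700 uM CuSO4 induction for 20 h at ambient temperature; inhibition read as reduced luminescence.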
TDP1 cell noCPT = qHTS for Inhibitors of human tyrosyl-DNA phosphodiesterase 1 (TDP1): qHTS in cells in absence of CPT | DT40 Tdp1-/- hTDP1 cells, no CPT, ATP luminescence, 48 h | Potency, µM (top dose mostly 46.2 µM), for inactives: at the highest dose activity change, negative = growth inhibition, actives largely listed as inhibitors | hit rate 15% among 420,000; note: potency is the fitted concentration of half-maximal effect; nearly all actives have a fitted effect of over 55% in size
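DT40 Tdp1-/-;hTDP1 cells, no CPT (DMSO vehicle only), 400 cells/well; compounds pin-transferred; ≥48 hr, 37 °C; CellTiter-Glo 30 min RT dark, luminescence read.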
Gal4-VP16 FLuc = VP16 counterscreen qHTS for inhibitors of ROR gamma transcriptional activity. AID 2546, 2010. hit rate 3.5% among 310,000. Drosophila S2 Gal4-VP16 UAS-luciferase, luminescence, 20 h. Potency, µM (series often up to 53.6 µM), for inactives: at the top dose activity, negative = inhibition, hits mostly inhibitors;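 note: Gal4-VP16 expression switched on by copper sulfate through the metallothionein promoter; potency is the fitted concentration of half-maximal effect; nearly all actives have a fitted effect of over 50% in size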
IL1B secr inh = qHTS for Inhibitors of Inflammasome Signaling: IL-1-beta AlphaLISA Primary Screen. THP-1 LPS/ATP IL-1B secretion, AlphaLISA, 16 h; active compounds read low. hit rate 4.7% among 360,000. activity change, % at 57.5 µM. AID 743279, 2014; in the data active = activity change below about -50%; inconclusive = mostly about -30% to -49%
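Secreted IL-1B measured by AlphaLISA bead assay after 16 h compound exposure of THP-1 cells; compounds (final up to 57.5 uM) added 1 h before LPS (250 ng/mL) and ATP (1.25 mM) stimulation; lower signal means less secretion.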
DT40 TDP1 CPT = qHTS for Inhibitors of human tyrosyl-DNA phosphodiesterase 1 (TDP1): qHTS in cells in presence of CPT; chicken DT40 Tdp1-/-;hTDP1 cells + 20 nM CPT, ATP luminescence, 48 h; Potency, µM (doses to about 46.2 µM), without a hit: at the highest dose activity change, negative = growth inhibition, hits mostly inhibitors; hit rate 12% among 420,000; AID 686979, 2013; note: potency is the fitted concentration of half-maximal effect; nearly all actives have a fitted effect of over 55% in size
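Cell growth measured by CellTiter-Glo luminescence after a minimum 48 h, 37 C compound exposure with 20 nM CPT in Tdp1-knockout DT40 cells stably expressing hTDP1, seeded 400/well; qHTS titration format.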
* marks the source's active call; other numbers are inactive results; ? = inconclusive; . = not tested or not shown; [ ] = dose if it differs, or a comment. Unless noted, calls come from the whole dose curve; as a rule, active = well fitted curve in the direction sought with a large enough effect; inconclusive = small, poorly fitted or top-dose-only effect, or another doubt; inactive = no such curve, though single readings can be large; an effect the other way counts as inactive or inconclusive. Unless noted, % is set by controls: 0 for no effect and ±100 for the full control effect.

SMILES	LDHA inh	RORgamma inh	TDP1 cell noCPT	Gal4-VP16 FLuc	IL1B secr inh	DT40 TDP1 CPT
c1ccc(CN2CCC(N3CCN(Cc4ccc5c(c4)OCO5)CC3)CC2)cc1	-6.2	9.2%	18.4µM*	4.3%	-26.9	?
CC(=O)Nc1ccc(S(=O)(=O)NNC(=O)c2cc3c4ccccc4n(C)c3s2)cc1	2.6	-20.1%	5.17µM*	?	-5.1	5.17µM*
COC(=O)c1ccc(OCC(O)Cn2nnc3ccccc32)cc1 (stereo not given)	1.0	?	?	10.1%	30.2	-8.3%
CCOC(=O)c1c(NC(=O)CN2CCN(C(=O)c3ccco3)CC2)sc(C(N)=O)c1C	-3.8	-9.9%	18.4µM*	-7.7%	-11.1	-28.2%
COCCNC(=O)Cn1cnc2sc(C)c(S(=O)(=O)N3CCN(c4ccccc4OC)CC3)c2c1=O	-1.6	-2.4%	-8.4%	-10.1%	12.6	10.5%
CCN(CC)c1ccc(/C=N/Nc2nc3ccccc3[nH]2)c(O)c1	5.8	3.55µM*	4.61µM*	2.82µM*	-59.4*	4.61µM*
Fc1ccc(Nc2ccnc(C(F)(F)F)c2)cc1	-1.9	5.6%	-9.9%	-5.7%	-4.2	?
CCOC(=O)c1c(-c2ccccc2)csc1NC(=O)CSc1nc(C)cc(C)n1	-4.8	?	23.1µM*	?	-22.1	?
COc1cccc(NC(=O)CN(C)C(=O)c2ccc(N3CCCCC3)c([N+](=O)[O-])c2)c1	0.9	.	?	.	22.2	?
CC(C)(C)c1ccc(C(=O)NC2(C(F)(F)F)NC(=O)N(CCc3ccccc3)C2=O)cc1 (stereo not given)	0.3	.	23.1µM*	.	.	20.6µM*
CC1C(=O)N(Cc2cn(CC3CCCCC3)nn2)CCS(=O)(=O)N1Cc1ccc(-c2ccccc2)cc1 (stereo not given)	0.3	.	14.6µM*	.	-18.3	23.1µM*
COc1ccccc1C(C)NC(=O)CN1CCN(c2ccc([N+](=O)[O-])c3cnccc23)CC1 (stereo not given)	8.8	.	.	.	.	.
Oc1ccc2ccccc2c1CN1CCN(C/C=C/c2ccccc2)CC1	4.4	?	-13.0%	?	-76.7*	-33.4%
CC(=O)N(O)c1ccc(C=Cc2ccccc2)cc1	6.0	.	0.411µM*	.	0.0	2.06µM*
COc1cccc(C(c2nnnn2C2CCCCC2)N2CCN(C/C=C/c3ccccc3)CC2)c1OC (stereo not given)	5.2	.	13µM*	.	.	16.4µM*
COc1ccc(OC)c(NC(=O)/C=C/c2ccccc2[N+](=O)[O-])c1	1.2	?	?	-8.7%	-26.4	-10.9%
COc1ccc2oc(=O)c(-c3nc(-c4nonc4N)no3)cc2c1	6.4	.	.	.	.	.
CCn1cc(/C=C/C(=O)Nc2ccn(Cc3c(F)c(F)cc(F)c3F)n2)cn1	3.0	-30.6%	11.6µM*	-0.8%	8.0	?
Cc1ccccc1Nc1sc(C(=O)c2ccc(F)cc2)c(N)c1C(=O)NCCc1ccccc1	6.1	.	18.4µM*	.	.	?
O=C1c2ccccc2C(=O)c2c1ccc(O)c2O	5.0	-34.6%	-17.5%	-10.3%	-12.1	-7.1%
CS(=O)(=O)Cc1nc2ccccc2oc1=O	18.4	?	6.51µM*	-13.0%	10.2	6.51µM*
Cc1ccc(C)c(OCC(=O)N(C)CC(=O)Nc2ccc(Cl)c(C(F)(F)F)c2)c1	2.1	.	?	.	-13.4	?
CCOc1ccc(S(=O)(=O)Nc2cccc(-c3ccc(N4CCCCCC4)nn3)c2)cc1	-15.7	18.5%	?	-10.6%	-22.1	?
CCOC(=O)c1cnc(SC2CC(=O)N(c3ccc(C)cc3)C2=O)nc1N (stereo not given)	-1.1	?	4.11µM*	?	0.0	3.26µM*
COc1cc2cc[n+]3cc4c(OC)c(OC)ccc4cc3c2cc1OC	.	9.7%	2.91µM*	-2.5%	.	2.31µM*
SMILES	LDHA inh	RORgamma inh	TDP1 cell noCPT	Gal4-VP16 FLuc	IL1B secr inh	DT40 TDP1 CPT
CC1=[N+](C)c2ccc3ccccc3c2C1(C)C	6.6	?	2.31µM*	2.51µM*	-15.1	2.59µM*
COC(=O)c1cc(-c2ccc(C)c(C)c2)nc2ccccc12	1.6	.	.	.	.	.
O=C1C2CC=CCC2C(=O)N1c1ccc(OCC(O)Cn2nnc3ccccc32)cc1 (stereo not given)	0.9	25.2%	23.1µM*	1.6%	49.8	?
CCOc1ccc(NC(=O)c2ccc3c(c2)nnn3C2CCCC2)cc1	-12.6	.	?	.	.	-26.2%
CCOC(=O)N1CCN(C(=O)CCSc2ccc(C)cc2)CC1	-2.2	-27.8%	23.1µM*	28.9%	-5.2	23.1µM*
COc1ccc(-c2cnc(C(O)c3ccc(-c4ccccc4)cc3)[nH]2)cc1 (stereo not given)	-13.7	.	?	.	-5.5	?
CC(C)Sc1ncc(Cl)c(C(=O)Nc2nnc(C(C)C)s2)n1	-2.5	.	-10.2%	.	.	-21.0%
CC(C)C[C@H]1CNC(=S)N1CC1CCN(CCC23CC4CC(CC(C4)C2)C3)CC1	-4.2	.	16.4µM*	.	-50.1*	?
Nc1ccc(-c2cc(NC=O)c3ncc(-c4cccc(C(F)(F)F)c4)n3c2)cn1	3.8	.	10.3µM*	.	-21.6	16.4µM*
O=C(O)CCC(=O)NCCCN1CCOCC1	5.2	.	.	.	.	.
O=C(COC(=O)c1cc2c(s1)CCCCC2)NC(=O)NC1CCCC1	9.8	.	.	.	.	.
CCOc1ccc(NC(=O)c2oc3ccccc3c2NC(=O)CC)cc1	.	-16.1%	.	19.5%	.	.
N#Cc1ccccc1OCC(=O)Nc1cccc(S(=O)(=O)N2CCCC2)c1	-1.4	.	?	.	-3.0	16.4µM*
O=c1c(C=NCC2CCCO2)c(-c2ccccc2)[nH]n1-c1ccc([N+](=O)[O-])cc1 (stereo not given)	-3.4	-1.3%	?	-16.2%	-13.1	?
Cc1cccc(NC(=O)c2nn(C)c(=O)c3ccccc23)c1	10.0	.	.	.	.	.
CCN(CC)S(=O)(=O)NCc1ccnc(N2CCN(c3ccc(F)cc3)CC2)c1	6.4	.	.	.	.	.
O=C(C1CCC1)N1CCc2cc(S(=O)(=O)NC3CCCC3)ccc21	-7.5	14.1%	?	-20.5%	34.5	?
CCSc1ncc(Cl)c(C(=O)Nc2ccc(S(=O)(=O)N3CCC(C)CC3)cc2)n1	3.3	.	5.8µM*	.	.	14.6µM*
CN(CC(=O)Nc1cccc(F)c1)C(=O)c1ccc(N2CCCC2)c([N+](=O)[O-])c1	-1.3	.	16.4µM*	.	-13.6	16.4µM*
CCOC(=O)Nc1ccc(NS(=O)(=O)c2ccc(C)cc2Cl)cc1	0.7	.	.	.	.	.
CSc1ccc(C(=O)C2CCCN(Cc3cccc4nccnc34)C2)cc1 (stereo not given)	-6.9	-23.2%	?	-3.7%	-19.9	14.6µM*
Cc1c(C(=O)Nc2cccc(S(=O)(=O)N3CCCC3)c2)oc2c(F)cccc12	10.1	.	.	.	.	.

Screening results: PubChem BioAssay, National Center for Advancing Translational Sciences (NCATS)
